Records with an inconclusive call do not appear. Active and inactive are the calls of the source. Unless noted, no stated cut-off is given here; in the data, active means percent of DMSO control GFP below about 86%; inactive means the rest, inconclusive results apart.
Legend:
[1] = yeast TOR pathway RPL19A-GFP modulators, primary screen, cell-based, S. cerevisiae, multiplex flow cytometry (AID 1862);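 further: lower values mimic rapamycin by blocking the RPL19A rise seen in DMSO cells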; details: S. cerevisiae RPL19A-GFP strain, flow cytometry fluorescence, 3 h; at 10 µM; stronger effect = lower value
[2] = modulators of MEP2-GFP levels in yeast, primary screen, S. cerevisiae, multiplex flow cytometry (AID 1867;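 active means GFP response, as percent of the DMSO control, above the screen-wide mean plus 3 SD, about 139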;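 further: median GFP channel fluorescence of barcode-gated MEP2-GFP cells measured by flow cytometry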); details: S. cerevisiae MEP2-GFP strain, 3 h, at 10 µM, stronger effect = higher value, 100% means same as DMSO wells
[3] = modulators of CIT2-GFP expression in yeast, primary screen, S. cerevisiae, GFP fusion, multiplex flow cytometry (AID 1870;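 active means percent response above a set limit, the screen-wide mean plus 3 SD, cut at about 130% in these data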;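 further: barcoded CIT2-GFP strain pooled with four other GFP strains with rapamycin as positive control; median GFP fluorescence per well over plate mean of DMSO wells so 100% = DMSO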); details: 3 h, at 10 µM, stronger effect = higher value
[4] = modulators of LAP4-GFP expression in yeast, primary screen, S. cerevisiae, multiplex flow cytometry (AID 1873;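 active means GFP signal, as percent of the solvent control, above the screen mean plus 3 SD, about 149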); details: 3 h, at 10 µM, stronger effect = higher value
[5] = modulators of AGP1-GFP expression in yeast TOR pathway, primary screen, cell-based, multiplex flow cytometry, S. cerevisiae (AID 1887;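 active means GFP signal above the screen-wide mean plus 3 SD, that is over about 124.5% of the solvent control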;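 further: AGP1-GFP fusion strain of S. cerevisiae within a five-strain barcoded multiplex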); details: 3 h, at 10 µM, stronger effect = higher value
[6] = inhibitors of CD8+ T cell-vesicle binding, pilot screen, LFA-1/ICAM-1 modulator project, MLPCN validation set, flow cytometry (AID 2523;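 active means response below a set limit, under 55% cells CD8-positive and vesicle-bound, and CD8 cells' 90th-percentile brightness under 279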;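 on vesicle binding response: mean PE anti-B7-1 fluorescence of CD8+ cells relative to row control; 100% = QL9-loaded vesicles with DMSO vehicle in the same plate row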); details: 2C mouse CD8+ T cells, at 7 µM, stronger effect = lower value; double positive events: measured here: CD8+/vesicle+ event percentage
[7] = target: Integrin beta-1 (Homo sapiens) + Integrin alpha-4 (Homo sapiens) (UniProt P13612+P05556); assay: inhibition of HUTS-21 binding to VLA-4, pilot screen, VLA-4 allosteric modulator project, U937 cells, HUTS-21 mAb, flow cytometry, validation set (AID 2674;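 active means inhibition above 50%, about 3 SD of the validation set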;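 further: antibody binding induced by the VLA-4 ligand LDV present at three times its Kd; 0% = LDV ligand with antibody and no compound and 100% = antibody without LDV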); details: HUTS-21 LIBS mAb binding, at 6.7 µM, stronger effect = higher value, binding induced by LDV ligand
Integrin beta-1 (Homo sapiens) + Integrin alpha-4 (Homo sapiens), sequence (P05556 whole entry, looked up): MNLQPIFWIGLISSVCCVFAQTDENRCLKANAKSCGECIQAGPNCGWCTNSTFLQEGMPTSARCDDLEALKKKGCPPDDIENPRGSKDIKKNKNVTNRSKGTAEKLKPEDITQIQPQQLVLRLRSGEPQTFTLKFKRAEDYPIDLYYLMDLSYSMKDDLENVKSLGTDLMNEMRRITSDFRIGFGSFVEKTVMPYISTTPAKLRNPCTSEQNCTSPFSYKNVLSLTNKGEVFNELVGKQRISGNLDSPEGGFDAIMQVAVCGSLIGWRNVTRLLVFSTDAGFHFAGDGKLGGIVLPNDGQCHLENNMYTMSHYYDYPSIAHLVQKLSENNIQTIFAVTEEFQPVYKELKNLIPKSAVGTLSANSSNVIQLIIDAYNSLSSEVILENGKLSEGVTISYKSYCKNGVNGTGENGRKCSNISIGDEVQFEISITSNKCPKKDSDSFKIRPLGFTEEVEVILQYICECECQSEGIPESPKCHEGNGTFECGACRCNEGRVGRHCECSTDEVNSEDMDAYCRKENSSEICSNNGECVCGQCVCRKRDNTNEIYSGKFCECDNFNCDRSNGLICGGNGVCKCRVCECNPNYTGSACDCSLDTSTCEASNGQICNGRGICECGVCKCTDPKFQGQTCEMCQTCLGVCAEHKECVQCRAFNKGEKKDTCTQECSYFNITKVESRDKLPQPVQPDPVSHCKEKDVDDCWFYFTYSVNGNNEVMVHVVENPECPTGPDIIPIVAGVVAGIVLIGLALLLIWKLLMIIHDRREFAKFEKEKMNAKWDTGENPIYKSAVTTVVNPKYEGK
Integrin beta-1 (Homo sapiens) + Integrin alpha-4 (Homo sapiens), sequence (P13612 whole entry, looked up): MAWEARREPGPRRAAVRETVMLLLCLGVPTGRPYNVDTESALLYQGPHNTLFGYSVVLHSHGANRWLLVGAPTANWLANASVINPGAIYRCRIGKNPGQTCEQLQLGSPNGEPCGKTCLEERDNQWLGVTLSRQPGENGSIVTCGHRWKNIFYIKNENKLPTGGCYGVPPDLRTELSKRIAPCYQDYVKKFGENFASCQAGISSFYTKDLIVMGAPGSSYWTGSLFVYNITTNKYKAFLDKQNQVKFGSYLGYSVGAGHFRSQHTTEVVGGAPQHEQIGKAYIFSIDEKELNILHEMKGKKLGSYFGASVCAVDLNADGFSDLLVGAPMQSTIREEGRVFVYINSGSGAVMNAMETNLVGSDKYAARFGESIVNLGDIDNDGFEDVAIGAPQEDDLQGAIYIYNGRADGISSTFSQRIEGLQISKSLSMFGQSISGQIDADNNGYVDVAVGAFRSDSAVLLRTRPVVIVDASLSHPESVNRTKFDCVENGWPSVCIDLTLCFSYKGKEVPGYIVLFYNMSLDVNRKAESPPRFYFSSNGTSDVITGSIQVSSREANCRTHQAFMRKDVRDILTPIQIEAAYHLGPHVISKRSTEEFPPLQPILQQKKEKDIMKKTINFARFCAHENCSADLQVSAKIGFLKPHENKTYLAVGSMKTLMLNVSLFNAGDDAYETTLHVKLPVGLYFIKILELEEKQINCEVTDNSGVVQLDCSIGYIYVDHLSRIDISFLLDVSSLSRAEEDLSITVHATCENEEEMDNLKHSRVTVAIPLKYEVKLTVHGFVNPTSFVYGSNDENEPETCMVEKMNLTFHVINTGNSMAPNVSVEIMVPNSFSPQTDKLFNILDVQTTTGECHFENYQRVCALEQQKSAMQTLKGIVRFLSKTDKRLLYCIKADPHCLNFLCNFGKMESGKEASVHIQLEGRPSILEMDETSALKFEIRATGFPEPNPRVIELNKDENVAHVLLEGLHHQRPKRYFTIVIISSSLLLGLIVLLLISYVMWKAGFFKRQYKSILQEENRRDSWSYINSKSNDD

[8] = superoxide lowering in aged yeast cells, pilot screen, validation compound set (AID 2706;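 active means superoxide response below 65% of plate, a cut near 3 SD across the whole screen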;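 further: yeast exposed to compound for one week at 30 degrees C before staining; 100% = mean of all compound wells on the same plate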); details: S. cerevisiae aging, superoxide DHE fluorescence; at 10 µM; stronger effect = lower value
[9] = target: Beta-adrenergic receptor kinase 1 (Homo sapiens) (UniProt P25098); assay: GRK2 binders displacing RNA aptamer, biochemical, validation, human GRK2, bead flow cytometry (AID 488806;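 active means aptamer binding inhibition above 30%, about 3 SD of noise from non-fluorescent compounds; inactive means inhibition at or below 30%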); details: bead-bound GRK2, FAM-aptamer displacement, at 10 µM, stronger effect = higher value
Beta-adrenergic receptor kinase 1 (Homo sapiens), sequence (P25098 whole entry, looked up): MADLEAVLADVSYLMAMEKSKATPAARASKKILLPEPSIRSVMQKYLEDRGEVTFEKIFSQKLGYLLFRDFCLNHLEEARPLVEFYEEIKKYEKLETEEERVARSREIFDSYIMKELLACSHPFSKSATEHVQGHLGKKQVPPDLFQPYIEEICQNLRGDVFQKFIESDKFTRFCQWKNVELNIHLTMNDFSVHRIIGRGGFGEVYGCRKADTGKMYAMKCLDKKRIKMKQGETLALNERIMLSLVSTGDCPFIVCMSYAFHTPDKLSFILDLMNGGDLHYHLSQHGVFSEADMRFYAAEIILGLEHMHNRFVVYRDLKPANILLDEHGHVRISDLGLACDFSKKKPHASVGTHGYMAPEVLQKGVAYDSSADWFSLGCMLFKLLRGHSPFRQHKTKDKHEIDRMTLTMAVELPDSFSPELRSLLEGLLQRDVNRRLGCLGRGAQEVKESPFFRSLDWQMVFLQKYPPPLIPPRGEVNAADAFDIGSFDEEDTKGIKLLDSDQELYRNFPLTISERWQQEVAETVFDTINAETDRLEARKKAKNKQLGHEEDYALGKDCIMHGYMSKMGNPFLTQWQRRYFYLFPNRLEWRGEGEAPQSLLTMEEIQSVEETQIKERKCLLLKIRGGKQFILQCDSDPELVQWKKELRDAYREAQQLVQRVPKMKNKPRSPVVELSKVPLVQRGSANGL

[10] = target: Beta-2 adrenergic receptor (Homo sapiens) (UniProt P07550); assay: beta2AR agonists driving receptor internalization, pilot screen, cell-based, FAP fluorogen, flow cytometry, validation set (AID 504459;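 active means percent response above 42, roughly 3 SD of non-fluorescent test compounds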;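 further: agonist-driven loss of surface beta2AR via internalization measured by FAP dye flow cytometry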); details: Am2.2-beta2AR cells, FAP surface receptor flow cytometry; at 10 µM; stronger effect = higher value
Beta-2 adrenergic receptor (Homo sapiens), sequence (P07550 whole entry, looked up): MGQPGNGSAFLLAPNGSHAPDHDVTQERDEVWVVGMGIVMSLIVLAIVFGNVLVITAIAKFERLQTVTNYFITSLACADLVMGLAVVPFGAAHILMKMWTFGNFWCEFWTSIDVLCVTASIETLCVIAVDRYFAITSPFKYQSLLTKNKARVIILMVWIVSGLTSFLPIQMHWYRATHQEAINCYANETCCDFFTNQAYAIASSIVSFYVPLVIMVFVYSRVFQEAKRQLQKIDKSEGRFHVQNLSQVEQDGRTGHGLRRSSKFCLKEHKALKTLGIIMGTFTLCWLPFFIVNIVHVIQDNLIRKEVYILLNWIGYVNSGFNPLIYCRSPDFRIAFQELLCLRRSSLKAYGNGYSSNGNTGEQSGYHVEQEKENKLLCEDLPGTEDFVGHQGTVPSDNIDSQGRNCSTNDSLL

[11] = target: AP-2 complex subunit beta (Homo sapiens) (UniProt P63010); assay: inhibitors of arrestin peptide binding to AP2, pilot screen, biochemical, validation set, GST-AP2 beads, flow cytometry (AID 504541;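 active means inhibition above 54%, about 3 SD of non-fluorescent compounds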;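 further: AP2 carries R879A mutation and is captured from E. coli lysate; bead-bound FITC arrestin peptide fluorescence measuring arrestin peptide binding to AP2; 0% = DMSO wells and 100% = excess unlabeled arrestin peptide control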); details: FITC arrestin peptide, at 10 µM, stronger effect = higher value, AP2 beta2 appendage fragment, R879A mutant
AP-2 complex subunit beta (Homo sapiens), sequence (P63010 whole entry, looked up, the tested form may be a part, one chain of several): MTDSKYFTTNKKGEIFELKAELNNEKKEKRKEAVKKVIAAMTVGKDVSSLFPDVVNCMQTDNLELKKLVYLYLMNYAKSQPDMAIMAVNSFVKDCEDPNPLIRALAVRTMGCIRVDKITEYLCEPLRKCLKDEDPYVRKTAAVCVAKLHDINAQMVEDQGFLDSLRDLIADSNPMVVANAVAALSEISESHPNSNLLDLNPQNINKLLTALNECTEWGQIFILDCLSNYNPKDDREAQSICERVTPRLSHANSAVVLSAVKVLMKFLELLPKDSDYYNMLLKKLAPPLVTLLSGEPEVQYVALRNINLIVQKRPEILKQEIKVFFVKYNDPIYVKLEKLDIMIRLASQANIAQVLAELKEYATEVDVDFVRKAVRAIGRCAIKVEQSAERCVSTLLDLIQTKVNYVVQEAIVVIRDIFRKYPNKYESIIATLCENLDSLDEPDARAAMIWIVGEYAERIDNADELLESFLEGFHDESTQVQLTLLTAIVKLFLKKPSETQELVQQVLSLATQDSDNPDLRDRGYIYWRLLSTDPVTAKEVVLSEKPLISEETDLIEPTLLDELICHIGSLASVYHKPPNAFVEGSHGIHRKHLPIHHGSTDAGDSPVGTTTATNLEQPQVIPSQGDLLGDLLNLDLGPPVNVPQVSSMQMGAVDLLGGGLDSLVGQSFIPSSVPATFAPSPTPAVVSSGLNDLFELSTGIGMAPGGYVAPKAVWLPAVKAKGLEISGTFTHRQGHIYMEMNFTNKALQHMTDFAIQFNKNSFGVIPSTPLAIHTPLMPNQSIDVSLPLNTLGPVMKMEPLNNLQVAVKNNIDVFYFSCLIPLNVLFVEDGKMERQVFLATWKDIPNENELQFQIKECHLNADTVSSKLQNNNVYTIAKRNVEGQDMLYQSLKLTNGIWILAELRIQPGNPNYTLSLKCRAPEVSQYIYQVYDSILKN

[12] = yeast V-ATPase proton transport modulators, S. cerevisiae, pHLuorin, HTS validation (AID 504600; in the data active means response above about 15%;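 further: plate controls were DMSO for no effect and reference compound for full effect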); details: S. cerevisiae pHLuorin cytosolic pH, at 10 µM, stronger effect = higher value
[13] = test system: anti-desmoglein-3 scFv antibody binding to human DSG3; assay: inhibitors of anti-DSG3 scFv binding to DSG3, pilot screen, biochemical, validation compound set, bead-based, flow cytometry (AID 588368;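 active means binding below the plate cutoff, the plate median minus 3 SD, with a reading above zero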;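 further: signal is the median channel fluorescence of bead-bound GFP antibody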); details: Protein G beads, DSG3-Fc, scFv-GFP binding, at 10 µM, stronger effect = lower value
[14] = inhibitors of fungal efflux pumps CDR1, CDR2, MDR1, pilot screen, validation compound set, multiplex, phenotypic (AID 588506;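 active means efflux inhibition above 0.42, the validation set average plus 4 SD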;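 further: Nile Red retained in cells so higher fluorescence means more efflux inhibition; 0 = negative control wells and 1 = enniatin B 25 µM full block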); details: S. cerevisiae pump-expressing triplex, Nile Red efflux flow cytometry; at 10 µM; stronger effect = higher value; the pumps come from Candida albicans
[15] = target: ATP-binding cassette sub-family B member 6 (Homo sapiens) (UniProt Q9NP58); assay: ABCB6 transporter inhibitors, pilot screen, K562-ABCB6 cells, flow cytometry, validation set (AID 588550;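 active means inhibition above the screen-wide mean plus 3 SD, about 51%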;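 further: 0% = DMSO wells and 100% = benzethonium chloride 70 µM positive control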); details: K562-ABCB6 porphyrin accumulation, 1 h, at 10 µM, stronger effect = higher value
ATP-binding cassette sub-family B member 6 (Homo sapiens), sequence (Q9NP58 whole entry, looked up): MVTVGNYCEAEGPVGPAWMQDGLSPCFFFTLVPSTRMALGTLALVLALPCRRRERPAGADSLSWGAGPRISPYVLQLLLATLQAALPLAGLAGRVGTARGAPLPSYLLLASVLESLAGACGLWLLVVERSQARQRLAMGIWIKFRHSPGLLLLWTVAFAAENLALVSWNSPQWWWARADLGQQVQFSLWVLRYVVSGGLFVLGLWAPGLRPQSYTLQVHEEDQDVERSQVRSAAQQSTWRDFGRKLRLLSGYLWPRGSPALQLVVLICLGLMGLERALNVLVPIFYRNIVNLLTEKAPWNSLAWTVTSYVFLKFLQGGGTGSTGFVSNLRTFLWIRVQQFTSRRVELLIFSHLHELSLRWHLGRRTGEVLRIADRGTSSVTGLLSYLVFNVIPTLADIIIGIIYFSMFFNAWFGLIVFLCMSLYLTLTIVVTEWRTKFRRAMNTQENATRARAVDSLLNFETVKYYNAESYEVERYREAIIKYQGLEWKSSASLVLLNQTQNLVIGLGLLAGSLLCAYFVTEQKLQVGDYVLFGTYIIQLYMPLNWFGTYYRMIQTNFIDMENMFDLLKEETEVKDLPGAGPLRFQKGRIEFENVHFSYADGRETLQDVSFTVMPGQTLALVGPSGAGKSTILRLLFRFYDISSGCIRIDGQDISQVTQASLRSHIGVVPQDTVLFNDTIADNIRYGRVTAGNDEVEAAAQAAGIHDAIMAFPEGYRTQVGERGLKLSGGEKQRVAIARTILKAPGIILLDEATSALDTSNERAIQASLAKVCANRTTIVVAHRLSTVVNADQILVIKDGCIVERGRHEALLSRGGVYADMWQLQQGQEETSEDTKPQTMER

[16] = promoters of myeloid differentiation in arrested cells, primary screen, cell-based, GFP/MAC1 double positive, flow cytometry, validation set (AID 588685;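 active means differentiation response of at least 50%, scaled between solvent and reference control, from cells with both markers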;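 further: compound exposure lasts four days before antibody staining and flow analysis; 0% = DMSO wells and 100% = 5 µM fulvestrant positive control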); details: ER-HoxA9 marrow cells, stronger effect = higher value, normalized: vehicle 0, fulvestrant 100

SMILES: Oc1ccccc1OCCOc1ccccc1OCCOc1ccccc1O
- percent of DMSO control GFP [1]: 100% (inactive)
- GFP response vs DMSO [2]: 108% (inactive)
- percent response of DMSO control [3]: 105% (inactive)
- GFP response vs DMSO [4]: 117% (inactive)
- GFP response, % of DMSO [5]: 110% (inactive)
- double positive events [6]: 62.1%
- vesicle binding response [6]: 245% (inactive)
- inhibition [7]: 15.9% (inactive)
- superoxide response (% of plate) [8]: 97.2% (inactive)
- aptamer binding inhibition [9]: -2% (inactive)
- response [10]: -15.9% (inactive)
- inhibition [11]: 1.79% (inactive)
- response [12]: -8.12% (inactive)
- binding (% of control) [13]: 112% (inactive)
- efflux inhibition (fraction of control) [14]: -0.04 (inactive)
- inhibition [15]: 6% (inactive)
- differentiation response [16]: -6.96% (inactive)

SMILES: NS(=O)(=O)c1cc(C2(O)NC(=O)c3ccccc32)ccc1Cl (stereo not given)
- percent of DMSO control GFP [1]: 101% (inactive)
- GFP response vs DMSO [2]: 117% (inactive)
- percent response of DMSO control [3]: 115% (inactive)
- GFP response vs DMSO [4]: 78.7% (inactive)
- GFP response, % of DMSO [5]: 89.6% (inactive)
- double positive events [6]: 58.2%
- vesicle binding response [6]: 252% (inactive)
- inhibition [7]: -16.8% (inactive)
- superoxide response (% of plate) [8]: 110% (inactive)
- aptamer binding inhibition [9]: -6% (inactive)
- response [10]: -3.96% (inactive)
- inhibition [11]: -17.4% (inactive)
- response [12]: 1.36% (inactive)
- binding (% of control) [13]: 105% (inactive)
- efflux inhibition (fraction of control) [14]: -0.13 (inactive)
- inhibition [15]: 9% (inactive)
- differentiation response [16]: 4.09% (inactive)

SMILES: COc1cc(/C=C/C(=O)O)cc(S(=O)(=O)NCCCO)c1OC
- percent of DMSO control GFP [1]: 97.3% (inactive)
- GFP response vs DMSO [2]: 98.5% (inactive)
- percent response of DMSO control [3]: 91% (inactive)
- GFP response vs DMSO [4]: 116% (inactive)
- GFP response, % of DMSO [5]: 105% (inactive)
- double positive events [6]: 59.6%
- vesicle binding response [6]: 157% (inactive)
- inhibition [7]: 6.4% (inactive)
- superoxide response (% of plate) [8]: 95.1% (inactive)
- aptamer binding inhibition [9]: 5% (inactive)
- response [10]: 8.94% (inactive)
- inhibition [11]: -5.7% (inactive)
- response [12]: -0.12% (inactive)
- binding (% of control) [13]: 96.6% (inactive)
- efflux inhibition (fraction of control) [14]: -0.13 (inactive)
- inhibition [15]: 5% (inactive)
- differentiation response [16]: -15.2% (inactive)

SMILES: O[C@H]1COC2C1OC[C@@H]2O (stereo not given in full)
- percent of DMSO control GFP [1]: 99% (inactive)
- GFP response vs DMSO [2]: 107% (inactive)
- percent response of DMSO control [3]: 102% (inactive)
- GFP response vs DMSO [4]: 115% (inactive)
- GFP response, % of DMSO [5]: 118% (inactive)
- double positive events [6]: 58.3%
- vesicle binding response [6]: 204% (inactive)
- inhibition [7]: 1.44% (inactive)
- superoxide response (% of plate) [8]: 87.6% (inactive)
- aptamer binding inhibition [9]: 0% (inactive)
- response [10]: -28.6% (inactive)
- inhibition [11]: 3.72% (inactive)
- response [12]: 1.96% (inactive)
- binding (% of control) [13]: 104% (inactive)
- efflux inhibition (fraction of control) [14]: 0 (inactive)
- inhibition [15]: 2% (inactive)
- differentiation response [16]: -4.99% (inactive)

SMILES: CC(C)CN1CCN(Cc2cccn2-c2ccccn2)CC1CCO (stereo not given)
- percent of DMSO control GFP [1]: 90.9% (inactive)
- GFP response vs DMSO [2]: 113% (inactive)
- percent response of DMSO control [3]: 103% (inactive)
- GFP response vs DMSO [4]: 80.3% (inactive)
- GFP response, % of DMSO [5]: 95.9% (inactive)
- double positive events [6]: 64.2%
- vesicle binding response [6]: 241% (inactive)
- inhibition [7]: 22.9% (inactive)
- superoxide response (% of plate) [8]: 114% (inactive)
- aptamer binding inhibition [9]: -2% (inactive)
- response [10]: -7.51% (inactive)
- inhibition [11]: -9.17% (inactive)
- response [12]: 74.8% (active)
- binding (% of control) [13]: 102% (inactive)
- efflux inhibition (fraction of control) [14]: 0.48 (active)
- inhibition [15]: 16% (inactive)
- differentiation response [16]: 1.64% (inactive)
